The source made the active and inactive calls. How the source made its calls: active means hit-call score of the fitted dose curve at least 0.9, where 1 is the maximum; inactive means score below 0.9.
Experiments:
Details in all cases: mRNA level, 48 h; actives raise or lower the signal
[1] = read-out: Bcl-2 (BID) gene, BID (gene 637); test: LTEA_HepaRG_BID: Life Technologies and Expression Analysis (LTEA) Assay for Bcl-2 (BID) gene using HepaRG (AID 2283476)
Summary of the method: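 Gain or loss of BID expression is fitted relative to 0.5% DMSO vehicle. Human HepaRG liver cells received a 48 h chemical exposure over an eight-point concentration range.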

Caspase-3 (Homo sapiens) = Caspase-3 (Homo sapiens) (UniProt P42574); test: LTEA_HepaRG_CASP3: Life Technologies and Expression Analysis (LTEA) Assay for cysteine-aspartic acid protease (CASP3) using HepaRG (AID 2283477)
Chain of Caspase-3 (Homo sapiens) (P42574 whole entry, looked up): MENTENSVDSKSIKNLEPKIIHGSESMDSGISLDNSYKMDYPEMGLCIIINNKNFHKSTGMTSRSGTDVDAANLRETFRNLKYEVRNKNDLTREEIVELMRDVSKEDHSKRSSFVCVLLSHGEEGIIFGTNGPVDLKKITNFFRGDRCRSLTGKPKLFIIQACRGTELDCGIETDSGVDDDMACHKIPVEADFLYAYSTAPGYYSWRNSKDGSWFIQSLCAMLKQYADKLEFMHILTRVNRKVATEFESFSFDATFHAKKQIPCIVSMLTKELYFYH
Summary of the method: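 Transcript-level assay: CASP3 mRNA in human HepaRG after 48 h treatment, eight half-log concentrations from 100 uM in 0.5% DMSO, quantified by qRT-PCR.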

[2] = read-out: Cytochrome P450 (CYP1A2), CYP1A2 (gene 1544); test: LTEA_HepaRG_CYP1A2: Life Technologies and Expression Analysis (LTEA) Assay for Cytochrome P450 (CYP1A2) using HepaRG (AID 2283479)
Summary of the method: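 In duplicate wells, HepaRG cultures maintained in 0.5% DMSO were treated 48 h across an 8-point, half-log series topping at 100 uM; phenobarbital (1 mM) served as induction control. Expression was read by qRT-PCR.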

[3] = read-out: cysteine-aspartic acid protease (CASP8), CASP8 (gene 841); test: LTEA_HepaRG_CASP8: Life Technologies and Expression Analysis (LTEA) Assay for cysteine-aspartic acid protease (CASP8) using HepaRG (AID 2283480)
Summary of the method: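 Differentiated HepaRG cells in serum-free induction medium, 48 h exposure, eight-point half-log series from 100 uM in 0.5% DMSO, duplicates. CASP8 mRNA by qRT-PCR, normalized to ACTB, GAPDH, POLR2A; bidirectional fit versus DMSO.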

[4] = read-out: Cytochrome P450 (CYP2B6), CYP2B6 (gene 1555); test: LTEA_HepaRG_CYP2B6: Life Technologies and Expression Analysis (LTEA) Assay for Cytochrome P450 (CYP2B6) using HepaRG (AID 2283481)
Summary of the method: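 Human HepaRG, 48 h dosing, 0.5% DMSO vehicle, top dose 100 uM. CYP2B6 transcript by qRT-PCR, housekeeping-normalized, bidirectional curve fit.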

[5] = read-out: Cytochrome P450 2C19 (Homo sapiens) (UniProt P33261); test: LTEA_HepaRG_CYP2C19: Life Technologies and Expression Analysis (LTEA) Assay for CYP2C19 using HepaRG (AID 2283482)
Summary of the method: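 Endpoint: CYP2C19 mRNA change, bidirectional fit vs 0.5% DMSO. Cells: HepaRG, 48 h exposure, eight-point series topping at 100 uM. Quantitation: qRT-PCR normalized to ACTB, GAPDH, POLR2A.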

CYP2C8 (gene 1558) = test: LTEA_HepaRG_CYP2C8: Life Technologies and Expression Analysis (LTEA) Assay for CYP2C8 using HepaRG (AID 2283483)
Summary of the method: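 Differentiated HepaRG cells in serum-free induction medium exposed 48 h in duplicate to 8 half-log concentrations from 100 uM in 0.5% DMSO. CYP2C8 mRNA by qRT-PCR normalized to ACTB, GAPDH, POLR2A; bidirectional fit versus DMSO.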

CYP2C9 (gene 1559) = test: LTEA_HepaRG_CYP2C9: Life Technologies and Expression Analysis (LTEA) Assay for CYP2C9 using HepaRG (AID 2283484)
Summary of the method: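 Differentiated human HepaRG cells in serum-free induction medium were exposed 48 h to chemicals in 8-point half-log series from 100 uM (0.5% DMSO), in duplicate. CYP2C9 mRNA was measured by qRT-PCR, normalized to ACTB/GAPDH/POLR2A, with bidirectional fitting versus DMSO.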

CYP2E1 (gene 1571) = test: LTEA_HepaRG_CYP2E1: Life Technologies and Expression Analysis (LTEA) Assay for CYP2E1 using HepaRG (AID 2283485)
Summary of the method: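 Differentiated HepaRG cells were treated in duplicate for 48 h with chemicals in 0.5% DMSO, from 100 uM downward in half-log dilutions. RNA was then analysed by qRT-PCR for CYP2E1 induction or loss.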

CYP4A11 (gene 1579) = test: LTEA_HepaRG_CYP4A11: Life Technologies and Expression Analysis (LTEA) Assay for CYP4A11 using HepaRG (AID 2283486)
Summary of the method: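 Human hepatic HepaRG cultures receive duplicate 48 h exposures across a concentration-response series topping at 100 uM. Expression changes in CYP4A11 are measured by qRT-PCR relative to DMSO controls.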

[6] = read-out: Cytochrome P450 3A4 (Homo sapiens) (UniProt P08684); test: LTEA_HepaRG_CYP3A4: Life Technologies and Expression Analysis (LTEA) Assay for CYP3A4 using HepaRG (AID 2283487)
Summary of the method: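 Differentiated HepaRG cells, plated 48 h, then dosed 48 h in serum-free induction medium with 0.5% DMSO, 8 half-log concentrations up to 100 uM, duplicate. CYP3A4 mRNA by qRT-PCR, normalized to ACTB/GAPDH/POLR2A; bidirectional fit versus DMSO.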

[7] = read-out: DNA damage-inducible transcript 3 (DDIT3), DDIT3 (gene 1649); test: LTEA_HepaRG_DDIT3: Life Technologies and Expression Analysis (LTEA) Assay for DNA damage-inducible transcript 3 (DDIT3) using HepaRG (AID 2283488)
Summary of the method: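 Changes in DDIT3 transcript, in either direction relative to 0.5% DMSO vehicle, were quantified by TaqMan qRT-PCR after 48 h chemical exposure of HepaRG cells at 8 concentrations, maximum 100 uM.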

[8] = read-out: Pro-epidermal growth factor (Homo sapiens) (UniProt P01133); test: LTEA_HepaRG_EGF: Life Technologies and Expression Analysis (LTEA) Assay for Epidermal growth factor (EGF) using HepaRG (AID 2283489)
Summary of the method: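 Concentration-response mRNA assay: HepaRG cells dosed 48 h (max 100 uM, 0.5% DMSO), EGF measured by qRT-PCR and normalized to ACTB/GAPDH/POLR2A.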

[9] = read-out: Early growth response protein 1 (EGR1) transcription factor, EGR1 (gene 1958); test: LTEA_HepaRG_EGR1: Life Technologies and Expression Analysis (LTEA) Assay for Early growth response protein 1 (EGR1) transcription factor using HepaRG (AID 2283490)
Summary of the method: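 Differentiated HepaRG cells in serum-free induction medium exposed 48 hours, duplicate, to 8 half-log concentrations up to 100 uM in 0.5% DMSO. EGR1 mRNA measured by TaqMan qRT-PCR, normalized to ACTB, GAPDH, POLR2A; bidirectional fit versus DMSO.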

[10] = read-out: Ezrin (EZR), EZR (gene 7430); test: LTEA_HepaRG_EZR: Life Technologies and Expression Analysis (LTEA) Assay for Ezrin (EZR) using HepaRG (AID 2283491)
Summary of the method: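 EZR transcript levels came from Fluidigm qRT-PCR and were normalized to three housekeeping genes after 48 h chemical exposure of HepaRG cells. Dosing used an 8-point half-log series with a 100 uM top concentration in 0.5% DMSO, tested in duplicate; both directions were fitted versus vehicle.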

[11] = read-out: Cytochrome P450 3A7 (Homo sapiens) (UniProt P24462); test: LTEA_HepaRG_CYP3A7: Life Technologies and Expression Analysis (LTEA) Assay for CYP3A7 using HepaRG (AID 2283492)
Summary of the method: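 qRT-PCR of CYP3A7 in HepaRG lysates after 48 h treatment; concentration-response (8 points, max 100 uM) analysed bidirectionally relative to 0.5% DMSO controls.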

CYP3A5 (gene 1577) = test: LTEA_HepaRG_CYP3A5: Life Technologies and Expression Analysis (LTEA) Assay for CYP3A5 using HepaRG (AID 2283493)
Summary of the method: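 mRNA induction or loss of CYP3A5 assessed in HepaRG after 48 h dosing, 100 uM top concentration, duplicate wells; TaqMan qRT-PCR with ACTB, GAPDH, POLR2A normalization; 0.5% DMSO as negative control.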

[12] = read-out: Fatty Acid-Binding Protein 1 (FABP1), FABP1 (gene 2168); test: LTEA_HepaRG_FABP1: Life Technologies and Expression Analysis (LTEA) Assay for Fatty Acid-Binding Protein 1 (FABP1) using HepaRG (AID 2283494)
Summary of the method: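 Differentiated human HepaRG cells exposed 48 h in serum-free induction medium to eight half-log concentrations up to 100 uM (0.5% DMSO), duplicate. FABP1 mRNA by qRT-PCR, normalised to ACTB, GAPDH, POLR2A; bidirectional fitting against DMSO.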

[13] = read-out: Cytochrome P450 4A22 (Homo sapiens) (UniProt Q5TCH4); test: LTEA_HepaRG_CYP4A22: Life Technologies and Expression Analysis (LTEA) Assay for Cytochrome P450 4A22 (CYP4A22) using HepaRG (AID 2283495)
Summary of the method: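 Concentration-response (8 points, max 100 uM, 0.5% DMSO) in human HepaRG liver cells after 48 h exposure. CYP4A22 mRNA by TaqMan qRT-PCR with housekeeping-gene normalization.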

[14] = read-out: Cytochrome P450 (CYP24A1), CYP24A1 (gene 1591); test: LTEA_HepaRG_CYP24A1: Life Technologies and Expression Analysis (LTEA) Assay for Cytochrome P450 (CYP24A1) using HepaRG (AID 2283478)
Summary of the method: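 Gene expression of CYP24A1 by TaqMan qRT-PCR in HepaRG after 48 h treatment, highest concentration 100 uM; activity fitted in both directions relative to DMSO vehicle.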

Chain of Cytochrome P450 3A7 (Homo sapiens) (P24462 whole entry, looked up): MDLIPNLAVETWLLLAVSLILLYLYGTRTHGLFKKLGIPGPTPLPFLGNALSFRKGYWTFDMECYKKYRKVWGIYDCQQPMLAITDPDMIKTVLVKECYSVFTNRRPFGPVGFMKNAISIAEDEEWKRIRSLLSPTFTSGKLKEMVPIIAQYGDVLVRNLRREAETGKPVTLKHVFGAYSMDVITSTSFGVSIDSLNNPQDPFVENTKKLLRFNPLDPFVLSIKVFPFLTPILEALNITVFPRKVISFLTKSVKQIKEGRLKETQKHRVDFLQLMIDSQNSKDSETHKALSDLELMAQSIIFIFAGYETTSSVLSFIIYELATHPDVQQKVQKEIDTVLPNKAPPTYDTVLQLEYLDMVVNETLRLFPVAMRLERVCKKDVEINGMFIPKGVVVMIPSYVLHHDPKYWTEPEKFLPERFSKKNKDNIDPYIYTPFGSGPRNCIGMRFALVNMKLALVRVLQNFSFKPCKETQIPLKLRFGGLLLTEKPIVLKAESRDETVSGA
Chain of Cytochrome P450 2C19 (Homo sapiens) (P33261 whole entry, looked up): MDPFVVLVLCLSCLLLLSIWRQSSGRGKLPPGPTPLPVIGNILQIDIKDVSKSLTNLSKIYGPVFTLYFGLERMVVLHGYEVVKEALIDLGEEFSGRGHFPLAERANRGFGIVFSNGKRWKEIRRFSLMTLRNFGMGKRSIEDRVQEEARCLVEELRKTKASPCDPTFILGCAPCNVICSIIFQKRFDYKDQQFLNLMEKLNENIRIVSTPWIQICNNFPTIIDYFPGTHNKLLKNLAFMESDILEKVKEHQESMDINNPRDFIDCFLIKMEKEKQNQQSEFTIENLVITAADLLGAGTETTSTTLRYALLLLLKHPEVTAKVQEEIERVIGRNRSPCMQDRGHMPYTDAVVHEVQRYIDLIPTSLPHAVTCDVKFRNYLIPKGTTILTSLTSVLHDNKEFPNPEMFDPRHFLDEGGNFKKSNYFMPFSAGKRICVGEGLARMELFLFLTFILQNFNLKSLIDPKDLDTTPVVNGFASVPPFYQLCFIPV
Chain of Cytochrome P450 3A4 (Homo sapiens) (P08684 whole entry, looked up): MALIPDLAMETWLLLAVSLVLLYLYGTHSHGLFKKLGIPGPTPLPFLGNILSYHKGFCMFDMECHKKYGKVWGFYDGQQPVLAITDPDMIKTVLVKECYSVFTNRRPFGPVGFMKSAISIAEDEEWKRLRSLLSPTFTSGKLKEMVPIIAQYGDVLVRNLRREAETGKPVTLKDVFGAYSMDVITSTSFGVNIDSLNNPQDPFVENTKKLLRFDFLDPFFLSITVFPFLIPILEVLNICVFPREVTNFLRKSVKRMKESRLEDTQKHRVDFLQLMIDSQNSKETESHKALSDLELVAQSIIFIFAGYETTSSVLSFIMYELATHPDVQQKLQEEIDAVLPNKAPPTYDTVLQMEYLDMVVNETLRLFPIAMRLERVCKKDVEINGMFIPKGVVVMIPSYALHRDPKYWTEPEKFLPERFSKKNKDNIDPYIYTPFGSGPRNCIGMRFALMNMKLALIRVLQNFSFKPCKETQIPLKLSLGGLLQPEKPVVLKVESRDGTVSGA

CC(C)C(=O)OCC(C)(C)C(OC(=O)C(C)C)C(C)C (stereo unspecified)
outcome [1]: inactive
outcome (Caspase-3 (Homo sapiens)): inactive
outcome [2]: inactive
outcome [3]: inactive
outcome [4]: inactive
outcome [5]: inactive
outcome (CYP2C8 (gene 1558)): inactive
outcome (CYP2C9 (gene 1559)): inactive
outcome (CYP2E1 (gene 1571)): inactive
outcome (CYP4A11 (gene 1579)): inactive
outcome [6]: inactive
outcome [7]: inactive
outcome [8]: inactive
outcome [9]: inactive
outcome [10]: inactive
outcome [11]: inactive
outcome (CYP3A5 (gene 1577)): inactive
outcome [12]: inactive
outcome [13]: inactive

CC(C)(c1ccccc1)c1ccc(O)cc1
outcome [1]: inactive
outcome (Caspase-3 (Homo sapiens)): inactive
outcome [14]: inactive
AC50 [2]: 75.5 µM (active)
outcome [3]: inactive
AC50 [4]: 11.8 µM (active)
outcome [5]: inactive
outcome (CYP2C8 (gene 1558)): inactive
outcome (CYP2C9 (gene 1559)): inactive
outcome (CYP2E1 (gene 1571)): inactive
outcome [7]: inactive
outcome [8]: inactive
outcome [9]: inactive
outcome [10]: inactive
outcome [11]: inactive
outcome (CYP3A5 (gene 1577)): inactive
outcome [12]: inactive
outcome [13]: inactive

Cc1cccc([N+](=O)[O-])c1
outcome [1]: inactive
outcome (Caspase-3 (Homo sapiens)): inactive
outcome [2]: inactive
outcome [3]: inactive
AC50 [4]: 8.74 µM (active)
outcome [5]: inactive
outcome (CYP2C8 (gene 1558)): inactive
outcome (CYP2C9 (gene 1559)): inactive
outcome (CYP2E1 (gene 1571)): inactive
outcome (CYP4A11 (gene 1579)): inactive
outcome [7]: inactive
outcome [9]: inactive
outcome [10]: inactive
outcome [11]: inactive
outcome (CYP3A5 (gene 1577)): inactive
outcome [12]: inactive

CCC(=O)O[C@H]1CC[C@H]2[C@@H]3CCC4=CC(=O)CC[C@]4(C)[C@H]3CC[C@]12C
outcome [1]: inactive
outcome (Caspase-3 (Homo sapiens)): inactive
outcome [2]: inactive
outcome [3]: inactive
AC50 [4]: 50 µM (active)
AC50 [5]: 3.23 µM (active)
outcome (CYP2C8 (gene 1558)): inactive
outcome (CYP2C9 (gene 1559)): inactive
AC50 (CYP2E1 (gene 1571)): 3.12 µM (active)
AC50 (CYP4A11 (gene 1579)): 1.16 µM (active)
outcome [7]: inactive
outcome [8]: inactive
outcome [9]: inactive
outcome [10]: inactive
outcome [11]: inactive
outcome (CYP3A5 (gene 1577)): inactive
AC50 [12]: 19.9 µM (active)
AC50 [13]: 0.308 µM (active)

— PubChem BioAssay (EPA / NIEHS)
